# Measurements: PubChem BioAssay AID2284139 (EPA ToxCast)
# Active and inactive are the calls of the source. Rule for the calls: active = hit-call score of the fitted dose curve at least 0.9, where 1 is the maximum; inactive = score below 0.9.
# Molecular target: human ZAP70 Tyrosine Kinase, ZAP70 (gene 7535) (UniProt P43403)
# Experiment: ERF_FR_ENZ_hZAP70: Eurofins (ERF) Enzymatic Radiometric [Km ATP] KinaseProfiler LeadHunter Assay for human ZAP70 Tyrosine Kinase
# Method: ERF_FR_ENZ_hZAP70 is a biochemical, single-readout assay that uses extracted gene-proteins in a cell-free assay. Measurements were taken 0.25 hour after chemical dosing in a 96-well plate. See ZAP70 Human TK Kinase Enzymatic HTRF Assay [Km ATP], Cerep.ERF_FR_ENZ_hZAP70 is an assay component calculated from the ERF_FR_ENZ_hZAP70 assay. It is designed to measure enzyme activity using a type of enzyme reporter as detected by fluorescence intensity with HTRF technology.Data from the assay component ERF_FR_ENZ_hZAP70 was analyzed at the assay endpoint, ERF_FR_ENZ_hZAP70, in the positive analysis fitting direction relative to DMSO as the negative control and baseline of activity. Using a type of enzyme reporter, loss-of-signal activity can be used to understand changes in enzymatic activity as they relate to gene ZAP70. To generalize the intended target to other relatable targets, this assay endpoint is annotated to the kinase intended target family, where the subfamily is protein tyrosine kinase.
# ZAP-70 (h) is incubated with 50 mM Tris pH 7.5, 0.1 mM EGTA, 0.1 mM Na3VO4, 0.1% […], 0.1 mg/mL poly(Glu, Tyr) 4:1, 10 mM MnCl2, 10 mM MgAcetate and [gamma-33P]-ATP (specific activity and concentration as required). The reaction is initiated by the addition of the Mg/ATP mix. […]
# Chain of human ZAP70 Tyrosine Kinase, ZAP70 (gene 7535) (P43403 whole entry, looked up): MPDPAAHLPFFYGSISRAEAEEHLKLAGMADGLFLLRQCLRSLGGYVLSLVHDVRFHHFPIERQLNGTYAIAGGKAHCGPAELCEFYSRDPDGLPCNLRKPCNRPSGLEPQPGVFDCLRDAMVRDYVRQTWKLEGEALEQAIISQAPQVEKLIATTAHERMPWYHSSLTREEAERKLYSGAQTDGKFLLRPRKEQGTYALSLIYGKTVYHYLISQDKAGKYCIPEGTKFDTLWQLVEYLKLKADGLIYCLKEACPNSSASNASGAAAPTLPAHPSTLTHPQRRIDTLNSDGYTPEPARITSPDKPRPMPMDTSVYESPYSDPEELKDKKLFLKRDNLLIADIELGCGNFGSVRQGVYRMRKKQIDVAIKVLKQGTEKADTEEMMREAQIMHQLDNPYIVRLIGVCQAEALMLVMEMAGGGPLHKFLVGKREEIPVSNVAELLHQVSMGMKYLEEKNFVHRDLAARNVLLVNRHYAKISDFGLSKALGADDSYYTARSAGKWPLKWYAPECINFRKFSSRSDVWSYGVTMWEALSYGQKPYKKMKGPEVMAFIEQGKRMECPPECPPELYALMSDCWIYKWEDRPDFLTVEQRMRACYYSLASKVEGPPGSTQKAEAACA
row,SMILES,outcome
1,O=C(/C=C/c1ccc(O)cc1)CC(=O)/C=C/c1ccc(O)cc1,inactive
